High-throughput results as filed in PubChem BioAssay.
Rows were chosen to be rich in hits. Some 4.3% of all compounds tested hit in one or more screens of this group.
SW480 rerep – induces DNA re-replication in SW480 colon adenocarcinoma cells; SW480 DNA re-replication, Hoechst DNA content imaging, 48 h; Potency, µM (doses to about 46.1 µM), inactives show at the highest dose re-replication activation, hits mostly activators; hit rate 1.8% among 340,000; AID 624297; further: potency means the concentration at half of the fitted maximal effect; % of control where 0% means no effect; nearly all actives have a fitted effect of over 55% in size
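Hoechst fluorescence of nuclei (405 nm excitation, 500-530 nm emission) measured by plate-scanning imager after 48 hr compound exposure at 37 C; re-replication scored as increased number of nuclei with elevated intensity.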
MCF10A rerep – DNA re-replication induction in MCF 10a cells; MCF 10A DNA re-replication, Hoechst nuclear intensity, 48 h; Potency, µM (titrated, usually from 46.1 µM), for the others: at the highest dose activity, positive = re-replication, most hits filed as activators; hit rate 2.9% among 350,000; AID 624296; further: potency means the concentration at half of the fitted maximal effect; % of control where 0% means no effect; nearly all actives have a fitted effect of over 50% in size
Giardia kill – Giardia lamblia killing | Giardia lamblia trophozoite viability | hit rate 0.15% among 340,000 | activity change, % at 7.66 µM, hits read low; in the data active means activity change below about -80%; inconclusive means between about -30% and that limit;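 further: parasites exposed to compound for two days anaerobically before the ATP read; on the % scale 0 is the no-effect control and ±100 the full control effect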
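Each well holds 100 Giardia trophozoites and compound. After two days (48 hrs) at 37 deg C in anaerobic conditions, ATP is quantified by luminescence.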
uPA generation – inhibitors of cell surface uPA generation | Potency, µM (top dose mostly 38.3 µM), for the others: top-dose activity change, negative = inhibition, usual class: inhibitors | hit rate 0.31% among 330,000 | cell surface uPA generation assay, qHTS; active means well fitted inhibition curve with a large enough effect; inconclusive means small, poorly fitted or top-dose-only effect; inactive means no such curve, though single readings can be large or run the other way; tested in mouse RAW 264.7 cells; further: potency means the concentration at half of the fitted maximal effect; on the % scale 0 is the no-effect control and ±100 the full control effect; nearly all actives have a fitted effect of over 55% in size
Starred values were filed as active, the others as inactive; ? = inconclusive; . = no result given; [ ] = dose if it differs, or a comment. Unless noted, the call rests on the fitted dose curve; in most records, active means well fitted activation curve with a large enough effect; inconclusive means small, poorly fitted or top-dose-only effect; inactive means no such curve, though single readings can be large or run the other way.

SMILES	SW480 rerep	MCF10A rerep	Giardia kill	uPA generation
CC(=O)c1c(N2CCN(CCO)CC2)nc(=S)n(-c2ccccc2)c1C	-20.6%	-1.4%	-1.0	0.5%
Cc1nc([N+](=O)[O-])c(Br)n1CC(=O)c1ccc2ccccc2c1	?	0.651µM*	-3.0	-12.8%
COc1ccccc1CCNC(=O)c1ccc(Br)s1	-2.7%	5.7%	-24.6	-2.5%
COc1ccc(CCn2c(=N)c(C(=O)NC3CCCC3)cc3c(=O)n4ccccc4nc32)cc1OC	?	16.4µM*	8.4	7.8%
CCOc1cccc(/C=N/NC(=O)C2CCCC2)c1O	5.8µM*	9.1%	6.3	-6.3%
CN1CCN(c2ccc(NC(=O)c3ccc([N+](=O)[O-])o3)cc2Cl)CC1	1.46µM*	1.46µM*	?	-18.1%
Cc1ccnc(NC(c2ccccc2)c2ccc3cccnc3c2O)c1 (configuration not stated)	?	?	?	-14.1%
CCOC(=O)c1ccc(Oc2nc(NC(C)(C)C)nc(N(C)C)n2)cc1	?	16.4µM*	-3.4	18.5%
Cn1ncc2c(=S)nc(Cl)[nH]c21	?	?	14.6	-5.8%
O=[N+]([O-])c1cc(Cl)cc(/C=N\Nc2ccccn2)c1O	3.66µM*	?	-0.4	-6.4%
CC1Nc2ncnc(N3CCN(c4ccccc4)CC3)c2N(Cc2ccc(Br)cc2)C1=O (configuration not stated)	5.7%	16.4µM*	-13.3	-29.7%
O=C(Nc1ncccn1)c1cc([N+](=O)[O-])cc([N+](=O)[O-])c1	-7.4%	?	-25.8	1.0%
Cc1cccc(NS(=O)(=O)c2ccc(C)c(C(=O)NC3CCN(Cc4ccccc4)CC3)c2)c1	1.8%	?	-5.7	-25.1%
COc1cc(C(=O)NCCNc2nc3c(C)c(C)ccc3cc2C#N)cc(OC)c1OC	?	20.6µM*	-1.3	20.2%
Cc1cc(N2CCN(C)CC2)nc2ccc(NC(=S)NCCCN3CCc4ccccc4C3)cc12	?	?	-11.7	0.0%
CCC(=O)c1ccc(N2CCN(C(=O)c3cccs3)CC2)c(F)c1	?	6.51µM*	-6.5	13.7%
CCc1cccc(NC(=O)CN(c2ccc(C)cc2)S(=O)(=O)c2c(C)noc2C)c1	-36.9%	11.6µM*	16.0	-5.9%
CC(=O)c1ccc(Nc2cc(C)nc3c(C)cccc23)cc1	1.16µM*	23.1µM*	-1.8	?
O=C(c1cc(-c2cccs2)nn1-c1ccccc1)N1CCN(S(=O)(=O)c2ccccc2)CC1	?	14.0%	0.3	-2.7%
N#C/C(=C\c1ccc(-c2ccccc2)cc1)c1nc(-c2ccco2)cs1	1.0%	23.1µM*	1.2	5.3%
COc1cc(C(C[N+](=O)[O-])c2c(C)cc3ccccn23)ccc1O (configuration not stated)	?	?	6.2	-8.7%
O=C(Nc1cccc(S(=O)(=O)N2CCCCC2)c1)c1ccc([N+](=O)[O-])o1	6.51µM*	16.4µM*	-96.1*	-16.7%
CCC1NC(=O)C(NC(=O)c2ncccc2O)C(C)OC(=O)C(c2ccccc2)NC(=O)C2CC(=O)CCN2C(=O)C(Cc2ccccc2)N(C)C(=O)C2CCCN2C1=O (configuration not stated)	10.8%	-0.3%	.	.
CCn1nc(NC(=O)C(C)C)c2cc3cccc(C)c3nc21	8.2µM*	?	16.0	-10.1%
CCCC(=O)NC(NC(=S)Nc1ccc(S(N)(=O)=O)cc1)C(Cl)(Cl)Cl (configuration not stated)	1.6%	-1.9%	1.8	8.9%
SMILES	SW480 rerep	MCF10A rerep	Giardia kill	uPA generation
O=C(O)[C@@H]1[C@@H]2C[C@H]3c4[nH]c5ccccc5c4CCN3C[C@@H]2CC[C@@H]1O	2.4%[20.6 µM]	1.1%[20.6 µM]	.	.
O=C(O)c1ccc(N/N=C/c2cn(Cc3ccccc3F)c3ccccc23)cc1	?	20.6µM*	6.3	9.3%
O=C(NN1C(=O)/C(=C/C=C/c2ccccc2)SC1=S)c1ccncc1	-1.8%	18.4µM*	3.2	-8.5%
O=C(NCC1CC1)c1ccc2c3n(nc2c1)-c1ccc(Cl)cc1CO3	-7.0%	2.1%	-3.8	?
CCC(C)NC(=O)c1ccc(C2SCC(=O)N2Cc2ccccc2)cc1 (configuration not stated)	-3.3%	-2.0%	-13.9	3.7%
CCN1CCN(C(c2cc3cccc(C)c3[nH]c2=O)c2nnnn2Cc2ccccc2)CC1 (configuration not stated)	1.0%	3.3%	13.8	-3.6%
CC(=O)N(C)C1=C(N2CCOCC2)C(=O)c2ccccc2C1=O	?	0.731µM*	-26.3	.
Cc1ccc(S(=O)(=O)n2nccc2-c2c(-c3ccc(Cl)cc3)noc2C)cc1	0.7%	7.1%	3.4	1.2%
C(=Cc1c[nH]c2ccccc12)c1ccc2ccccc2n1	?	0.92µM*	-10.4	-11.0%
